Source: article PMC11006913

Legend:
Test in all cases: PBM; 200 nM protein, PBS
Details in all cases: dsDNA, one strand shown
HOXB9 [1] = target: HOXB9 (Homo sapiens, UniProt P17482 171-250, T197M)
HOXB6 = HOXB6 (Homo sapiens, UniProt P17509 132-218, K202E)
ALX3 = ALX3 (Homo sapiens, UniProt O95076 139-225, N203S)
HOXA2 [2] = target: HOXA2 (Homo sapiens, UniProt O43364 129-215, R185T)
HOXB9 [3] = target: HOXB9 (Homo sapiens, UniProt P17482 171-250)
HOXA2 [4] = target: HOXA2 (Homo sapiens, UniProt O43364 129-215, R185K)
VAX1 [5] = target: VAX1 (Homo sapiens, UniProt Q5SQQ9 86-172)
HOXB9 [6] = target: HOXB9 (Homo sapiens, UniProt P17482 171-250, R186Q)
VAX1 [7] = target: VAX1 (Homo sapiens, UniProt Q5SQQ9 86-172, T142I)
HOXA2 [8] = target: HOXA2 (Homo sapiens, UniProt O43364 129-215, Y150S)
HOXA2 [9] = target: HOXA2 (Homo sapiens, UniProt O43364 129-215)
VAX1 [10] = target: VAX1 (Homo sapiens, UniProt Q5SQQ9 86-172, K157R)
HOXD13 [11] = target: HOXD13 (Homo sapiens, UniProt P35453 263-343, T313R)
HOXD13 [12] = target: HOXD13 (Homo sapiens, UniProt P35453 263-343)
HOXD13 [13] = target: HOXD13 (Homo sapiens, UniProt P35453 263-343, T313A)
NKX3-2 [14] = target: NKX3-2 (Homo sapiens, UniProt P78367 192-278, P234S)
NKX3-2 [15] = target: NKX3-2 (Homo sapiens, UniProt P78367 192-278)
PITX2 = PITX2 (Homo sapiens, UniProt Q99697 72-157)
MSX2 [16] = target: MSX2 (Homo sapiens, UniProt P35548 130-214, R199I)
MSX2 [17] = target: MSX2 (Homo sapiens, UniProt P35548 130-214)
MSX2 [18] = target: MSX2 (Homo sapiens, UniProt P35548 130-214, F161Y)
MSX2 (Homo sapiens, UniProt P35548 130-214, F161Y), sequence (P35548 130-214 F161Y): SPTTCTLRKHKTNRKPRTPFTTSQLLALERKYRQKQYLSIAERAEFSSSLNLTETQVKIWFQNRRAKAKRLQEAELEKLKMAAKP

HOXB9 (Homo sapiens, UniProt P17482 171-250), sequence (P17482 171-250): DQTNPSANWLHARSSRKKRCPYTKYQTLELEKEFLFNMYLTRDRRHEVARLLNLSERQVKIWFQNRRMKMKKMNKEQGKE
HOXB9 (Homo sapiens, UniProt P17482 171-250, R186Q), sequence (P17482 171-250 R186Q): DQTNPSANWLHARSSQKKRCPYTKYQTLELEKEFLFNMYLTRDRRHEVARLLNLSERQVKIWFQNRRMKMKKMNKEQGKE
HOXB9 (Homo sapiens, UniProt P17482 171-250, T197M), sequence (P17482 171-250 T197M): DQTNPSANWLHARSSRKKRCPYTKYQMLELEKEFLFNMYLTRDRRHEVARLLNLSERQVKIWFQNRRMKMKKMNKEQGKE
HOXD13 (Homo sapiens, UniProt P35453 263-343, T313A), sequence (P35453 263-343 T313A): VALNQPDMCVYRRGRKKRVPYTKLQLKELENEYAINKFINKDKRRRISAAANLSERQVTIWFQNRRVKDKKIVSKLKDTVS
NKX3-2 (Homo sapiens, UniProt P78367 192-278), sequence (P78367 192-278): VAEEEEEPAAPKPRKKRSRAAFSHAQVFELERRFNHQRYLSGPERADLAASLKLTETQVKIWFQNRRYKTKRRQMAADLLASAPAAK
HOXD13 (Homo sapiens, UniProt P35453 263-343), sequence (P35453 263-343): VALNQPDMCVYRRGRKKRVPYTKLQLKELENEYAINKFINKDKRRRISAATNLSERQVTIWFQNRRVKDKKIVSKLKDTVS
MSX2 (Homo sapiens, UniProt P35548 130-214, R199I), sequence (P35548 130-214 R199I): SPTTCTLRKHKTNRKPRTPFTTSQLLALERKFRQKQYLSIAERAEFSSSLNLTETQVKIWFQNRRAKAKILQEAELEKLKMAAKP
NKX3-2 (Homo sapiens, UniProt P78367 192-278, P234S), sequence (P78367 192-278 P234S): as the sequence (P78367 192-278) above, with P43S counted along it
HOXD13 (Homo sapiens, UniProt P35453 263-343, T313R), sequence (P35453 263-343 T313R): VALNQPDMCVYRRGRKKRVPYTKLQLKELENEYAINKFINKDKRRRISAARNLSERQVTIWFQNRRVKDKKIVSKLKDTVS
MSX2 (Homo sapiens, UniProt P35548 130-214), sequence (P35548 130-214): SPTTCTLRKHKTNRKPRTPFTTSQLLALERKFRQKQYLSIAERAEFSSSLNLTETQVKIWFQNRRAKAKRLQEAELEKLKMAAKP
VAX1 (Homo sapiens, UniProt Q5SQQ9 86-172, T142I), sequence (Q5SQQ9 86-172 T142I): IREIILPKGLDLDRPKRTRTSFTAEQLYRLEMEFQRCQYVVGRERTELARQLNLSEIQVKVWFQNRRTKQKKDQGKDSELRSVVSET
HOXA2 (Homo sapiens, UniProt O43364 129-215, Y150S), sequence (O43364 129-215 Y150S): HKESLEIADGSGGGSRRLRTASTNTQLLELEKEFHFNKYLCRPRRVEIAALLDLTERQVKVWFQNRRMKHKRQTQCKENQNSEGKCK
HOXA2 (Homo sapiens, UniProt O43364 129-215, R185K), sequence (O43364 129-215 R185K): as the sequence (O43364 129-215 Y150S) above, with S22Y, R57K counted along it
HOXA2 (Homo sapiens, UniProt O43364 129-215, R185T), sequence (O43364 129-215 R185T): as the sequence (O43364 129-215 Y150S) above, with S22Y, R57T counted along it
HOXA2 (Homo sapiens, UniProt O43364 129-215), sequence (O43364 129-215): as the sequence (O43364 129-215 Y150S) above, with S22Y counted along it
HOXB6, sequence (P17509 132-218 K202E): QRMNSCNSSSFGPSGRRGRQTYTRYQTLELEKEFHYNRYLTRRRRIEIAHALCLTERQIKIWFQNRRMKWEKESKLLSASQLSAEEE
VAX1 (Homo sapiens, UniProt Q5SQQ9 86-172, K157R), sequence (Q5SQQ9 86-172 K157R): as the sequence (Q5SQQ9 86-172 T142I) above, with I57T, K72R counted along it
ALX3, sequence (O95076 139-225 N203S): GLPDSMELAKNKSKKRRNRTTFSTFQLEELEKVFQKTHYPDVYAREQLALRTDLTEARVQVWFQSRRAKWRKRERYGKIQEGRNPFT
VAX1 (Homo sapiens, UniProt Q5SQQ9 86-172), sequence (Q5SQQ9 86-172): as the sequence (Q5SQQ9 86-172 T142I) above, with I57T counted along it

ATAAATTG
binding signal (HOXB9 [1]): 9.96 upbm affinity estimate (log intensity, higher = more binding, comparable within an allelic series)
binding signal (HOXB6): 10 upbm affinity estimate (log intensity, higher = more binding, comparable within an allelic series)
binding signal (ALX3): 8.68 upbm affinity estimate (log intensity, higher = more binding, comparable within an allelic series)

CGCGCCCC
binding signal (HOXB9 [1]): 8.45 upbm affinity estimate (log intensity, higher = more binding, comparable within an allelic series)
binding signal (HOXA2 [2]): 7.42 upbm affinity estimate (log intensity, higher = more binding, comparable within an allelic series)
binding signal (HOXB9 [3]): 8.02 upbm affinity estimate (log intensity, higher = more binding, comparable within an allelic series)
binding signal (HOXA2 [4]): 10.1 upbm affinity estimate (log intensity, higher = more binding, comparable within an allelic series)
binding signal (VAX1 [5]): 7.05 upbm affinity estimate (log intensity, higher = more binding, comparable within an allelic series)
binding signal (HOXB9 [6]): 8.34 upbm affinity estimate (log intensity, higher = more binding, comparable within an allelic series)
binding signal (VAX1 [7]): 6.95 upbm affinity estimate (log intensity, higher = more binding, comparable within an allelic series)
binding signal (HOXA2 [8]): 10.2 upbm affinity estimate (log intensity, higher = more binding, comparable within an allelic series)
binding signal (HOXA2 [9]): 7.21 upbm affinity estimate (log intensity, higher = more binding, comparable within an allelic series)
binding signal (VAX1 [10]): 7.04 upbm affinity estimate (log intensity, higher = more binding, comparable within an allelic series)

AGCCCCGG
binding signal (HOXB9 [1]): 8.65 upbm affinity estimate (log intensity, higher = more binding, comparable within an allelic series)
binding signal (HOXB9 [3]): 8.31 upbm affinity estimate (log intensity, higher = more binding, comparable within an allelic series)
binding signal (HOXD13 [11]): 9.53 upbm affinity estimate (log intensity, higher = more binding, comparable within an allelic series)
binding signal (HOXD13 [12]): 9.4 upbm affinity estimate (log intensity, higher = more binding, comparable within an allelic series)
binding signal (HOXD13 [13]): 9.76 upbm affinity estimate (log intensity, higher = more binding, comparable within an allelic series)
binding signal (HOXB9 [6]): 8.53 upbm affinity estimate (log intensity, higher = more binding, comparable within an allelic series)
binding signal (NKX3-2 [14]): 10.6 upbm affinity estimate (log intensity, higher = more binding, comparable within an allelic series)
binding signal (NKX3-2 [15]): 10.6 upbm affinity estimate (log intensity, higher = more binding, comparable within an allelic series)

CTTGGCGC
binding signal (HOXB9 [1]): 8.47 upbm affinity estimate (log intensity, higher = more binding, comparable within an allelic series)
binding signal (HOXB9 [3]): 8.24 upbm affinity estimate (log intensity, higher = more binding, comparable within an allelic series)
binding signal (PITX2): 7.94 upbm affinity estimate (log intensity, higher = more binding, comparable within an allelic series)
binding signal (HOXB9 [6]): 8.21 upbm affinity estimate (log intensity, higher = more binding, comparable within an allelic series)

GACATAAA
binding signal (HOXB9 [1]): 9.74 upbm affinity estimate (log intensity, higher = more binding, comparable within an allelic series)
binding signal (HOXB9 [3]): 11.7 upbm affinity estimate (log intensity, higher = more binding, comparable within an allelic series)
binding signal (HOXB9 [6]): 11.3 upbm affinity estimate (log intensity, higher = more binding, comparable within an allelic series)

CCTGCTCG
binding signal (HOXB9 [1]): 8.58 upbm affinity estimate (log intensity, higher = more binding, comparable within an allelic series)
binding signal (HOXB9 [3]): 8.34 upbm affinity estimate (log intensity, higher = more binding, comparable within an allelic series)
binding signal (MSX2 [16]): 9.56 upbm affinity estimate (log intensity, higher = more binding, comparable within an allelic series)
binding signal (MSX2 [17]): 9.58 upbm affinity estimate (log intensity, higher = more binding, comparable within an allelic series)
binding signal (HOXB9 [6]): 8.42 upbm affinity estimate (log intensity, higher = more binding, comparable within an allelic series)
binding signal (MSX2 [18]): 9.61 upbm affinity estimate (log intensity, higher = more binding, comparable within an allelic series)

CGGGCAAC
binding signal (HOXB9 [1]): 8.62 upbm affinity estimate (log intensity, higher = more binding, comparable within an allelic series)
binding signal (HOXB9 [3]): 8.62 upbm affinity estimate (log intensity, higher = more binding, comparable within an allelic series)
binding signal (PITX2): 7.85 upbm affinity estimate (log intensity, higher = more binding, comparable within an allelic series)
binding signal (HOXB9 [6]): 8.68 upbm affinity estimate (log intensity, higher = more binding, comparable within an allelic series)

CTGCCGGC
binding signal (HOXB9 [1]): 8.63 upbm affinity estimate (log intensity, higher = more binding, comparable within an allelic series)
binding signal (HOXB9 [3]): 8.65 upbm affinity estimate (log intensity, higher = more binding, comparable within an allelic series)
binding signal (HOXD13 [11]): 9.44 upbm affinity estimate (log intensity, higher = more binding, comparable within an allelic series)
binding signal (HOXD13 [12]): 9.54 upbm affinity estimate (log intensity, higher = more binding, comparable within an allelic series)
binding signal (HOXD13 [13]): 9.67 upbm affinity estimate (log intensity, higher = more binding, comparable within an allelic series)
binding signal (HOXB9 [6]): 8.68 upbm affinity estimate (log intensity, higher = more binding, comparable within an allelic series)
binding signal (NKX3-2 [14]): 10.4 upbm affinity estimate (log intensity, higher = more binding, comparable within an allelic series)
binding signal (NKX3-2 [15]): 10.3 upbm affinity estimate (log intensity, higher = more binding, comparable within an allelic series)

ACCGGGGA
binding signal (HOXB9 [1]): 8.44 upbm affinity estimate (log intensity, higher = more binding, comparable within an allelic series)
binding signal (HOXB9 [3]): 8.19 upbm affinity estimate (log intensity, higher = more binding, comparable within an allelic series)
binding signal (MSX2 [16]): 9.45 upbm affinity estimate (log intensity, higher = more binding, comparable within an allelic series)
binding signal (MSX2 [17]): 9.39 upbm affinity estimate (log intensity, higher = more binding, comparable within an allelic series)
binding signal (HOXB9 [6]): 8.23 upbm affinity estimate (log intensity, higher = more binding, comparable within an allelic series)
binding signal (MSX2 [18]): 9.41 upbm affinity estimate (log intensity, higher = more binding, comparable within an allelic series)
